# Assays:
# [1] = molecular target: T1, Inhibitor of nuclear factor kappa-B kinase subunit epsilon (Homo sapiens) (UniProt Q14164); conditions: at 1 µM;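 further: reported values are averaged percent inhibition figures against human IKKε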
# T1 sequence (whole entry): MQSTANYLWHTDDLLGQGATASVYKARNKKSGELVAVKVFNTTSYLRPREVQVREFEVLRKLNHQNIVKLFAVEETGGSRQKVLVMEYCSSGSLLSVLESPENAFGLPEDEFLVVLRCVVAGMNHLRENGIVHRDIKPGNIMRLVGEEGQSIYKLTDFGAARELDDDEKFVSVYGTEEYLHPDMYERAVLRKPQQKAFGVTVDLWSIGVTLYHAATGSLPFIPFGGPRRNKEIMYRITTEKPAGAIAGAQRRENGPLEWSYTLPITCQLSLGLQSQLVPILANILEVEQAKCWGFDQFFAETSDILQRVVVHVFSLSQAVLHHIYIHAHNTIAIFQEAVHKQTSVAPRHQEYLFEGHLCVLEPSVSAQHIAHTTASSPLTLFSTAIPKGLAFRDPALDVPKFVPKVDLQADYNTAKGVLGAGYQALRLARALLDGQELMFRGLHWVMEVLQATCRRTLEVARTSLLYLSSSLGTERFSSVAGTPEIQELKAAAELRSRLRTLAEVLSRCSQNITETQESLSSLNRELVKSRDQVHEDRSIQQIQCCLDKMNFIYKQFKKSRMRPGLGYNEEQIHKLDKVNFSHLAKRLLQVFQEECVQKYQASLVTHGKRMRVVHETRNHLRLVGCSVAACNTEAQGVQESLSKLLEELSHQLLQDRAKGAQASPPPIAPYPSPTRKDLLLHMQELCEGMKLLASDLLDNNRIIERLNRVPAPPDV
# [2] = molecular target: T2, Serine/threonine-protein kinase Nek1 (Homo sapiens) (UniProt Q96PY6); conditions: at 0.1 µM
# T2 sequence (whole entry): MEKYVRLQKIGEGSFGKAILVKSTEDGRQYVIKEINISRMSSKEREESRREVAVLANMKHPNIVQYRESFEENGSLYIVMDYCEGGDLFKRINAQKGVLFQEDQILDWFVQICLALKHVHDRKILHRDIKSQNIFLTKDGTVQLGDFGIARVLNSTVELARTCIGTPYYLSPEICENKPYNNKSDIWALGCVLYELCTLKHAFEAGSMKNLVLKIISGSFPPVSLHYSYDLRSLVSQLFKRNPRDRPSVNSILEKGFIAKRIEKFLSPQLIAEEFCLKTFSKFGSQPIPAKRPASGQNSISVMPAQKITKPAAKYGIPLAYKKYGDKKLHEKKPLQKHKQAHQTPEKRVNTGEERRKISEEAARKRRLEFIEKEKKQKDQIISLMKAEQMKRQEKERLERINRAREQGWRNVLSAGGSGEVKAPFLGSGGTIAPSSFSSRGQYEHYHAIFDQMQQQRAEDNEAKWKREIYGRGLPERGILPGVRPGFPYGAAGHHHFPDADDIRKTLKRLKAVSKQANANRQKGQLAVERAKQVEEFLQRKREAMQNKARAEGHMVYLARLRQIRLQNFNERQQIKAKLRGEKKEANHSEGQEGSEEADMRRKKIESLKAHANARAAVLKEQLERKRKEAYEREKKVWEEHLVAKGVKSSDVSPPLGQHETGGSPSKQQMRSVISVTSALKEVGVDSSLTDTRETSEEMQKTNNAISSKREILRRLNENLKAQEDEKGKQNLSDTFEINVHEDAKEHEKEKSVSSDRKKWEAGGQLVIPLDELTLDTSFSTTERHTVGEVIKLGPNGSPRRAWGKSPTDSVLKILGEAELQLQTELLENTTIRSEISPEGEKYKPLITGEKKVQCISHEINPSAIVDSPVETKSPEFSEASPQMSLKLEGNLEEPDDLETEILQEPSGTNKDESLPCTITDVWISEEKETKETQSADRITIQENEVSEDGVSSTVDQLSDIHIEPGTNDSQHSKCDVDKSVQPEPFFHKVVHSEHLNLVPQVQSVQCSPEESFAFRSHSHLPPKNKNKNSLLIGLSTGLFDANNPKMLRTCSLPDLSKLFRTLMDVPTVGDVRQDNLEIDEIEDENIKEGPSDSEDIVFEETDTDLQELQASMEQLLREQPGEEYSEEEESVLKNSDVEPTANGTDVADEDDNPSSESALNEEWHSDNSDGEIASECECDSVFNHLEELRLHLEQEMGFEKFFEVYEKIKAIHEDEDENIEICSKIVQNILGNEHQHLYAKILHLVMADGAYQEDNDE
# [3] = molecular target: T2, Serine/threonine-protein kinase Nek1 (Homo sapiens); conditions: at 1 µM
# [4] = molecular target: T3, Serine/threonine-protein kinase Nek2 (Homo sapiens) (UniProt P51955); conditions: at 0.1 µM
# T3 sequence (whole entry): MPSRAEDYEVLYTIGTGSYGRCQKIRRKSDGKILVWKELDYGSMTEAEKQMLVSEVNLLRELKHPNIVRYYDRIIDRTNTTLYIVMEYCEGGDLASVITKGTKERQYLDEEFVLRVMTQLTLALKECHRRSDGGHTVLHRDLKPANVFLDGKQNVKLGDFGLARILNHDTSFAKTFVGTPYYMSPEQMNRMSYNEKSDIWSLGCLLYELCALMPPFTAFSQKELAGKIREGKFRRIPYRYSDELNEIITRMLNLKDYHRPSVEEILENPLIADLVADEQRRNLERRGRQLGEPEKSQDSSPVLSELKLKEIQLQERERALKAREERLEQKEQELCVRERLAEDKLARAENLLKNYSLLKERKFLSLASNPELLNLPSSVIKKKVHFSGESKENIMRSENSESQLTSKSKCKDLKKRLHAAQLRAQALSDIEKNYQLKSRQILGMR
# [5] = molecular target: T3, Serine/threonine-protein kinase Nek2 (Homo sapiens); conditions: at 1 µM
# [6] = molecular target: Serine/threonine-protein kinase Nek6 (Homo sapiens) (UniProt Q9HC98); conditions: at 0.1 µM
# Serine/threonine-protein kinase Nek6 (Homo sapiens), sequence (Q9HC98 whole entry): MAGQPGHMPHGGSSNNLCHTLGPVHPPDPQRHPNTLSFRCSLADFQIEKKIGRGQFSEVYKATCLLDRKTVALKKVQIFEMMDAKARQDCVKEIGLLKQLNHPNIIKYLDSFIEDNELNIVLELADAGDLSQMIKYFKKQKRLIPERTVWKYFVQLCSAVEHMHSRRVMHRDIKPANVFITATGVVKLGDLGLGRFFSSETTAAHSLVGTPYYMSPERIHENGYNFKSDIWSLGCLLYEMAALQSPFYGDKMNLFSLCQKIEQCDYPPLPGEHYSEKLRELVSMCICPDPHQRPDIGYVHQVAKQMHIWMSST
# [7] = molecular target: Serine/threonine-protein kinase Nek6 (Homo sapiens) (UniProt Q9HC98); conditions: at 1 µM
# [8] = molecular target: Serine/threonine-protein kinase Nek7 (Homo sapiens) (UniProt Q8TDX7); conditions: at 0.1 µM
# Serine/threonine-protein kinase Nek7 (Homo sapiens), sequence (Q8TDX7 whole entry, looked up): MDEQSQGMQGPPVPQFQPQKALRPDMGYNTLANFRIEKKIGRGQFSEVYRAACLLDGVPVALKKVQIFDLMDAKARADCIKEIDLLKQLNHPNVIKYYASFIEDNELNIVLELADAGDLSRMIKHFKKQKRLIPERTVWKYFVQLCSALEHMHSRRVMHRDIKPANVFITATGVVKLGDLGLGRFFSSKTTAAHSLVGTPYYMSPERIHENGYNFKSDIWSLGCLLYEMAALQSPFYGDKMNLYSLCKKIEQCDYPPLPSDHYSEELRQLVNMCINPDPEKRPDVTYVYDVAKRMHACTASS
# [9] = molecular target: Serine/threonine-protein kinase Nek7 (Homo sapiens) (UniProt Q8TDX7); conditions: at 1 µM
# [10] = molecular target: T4, Serine/threonine-protein kinase Nek9 (Homo sapiens) (UniProt Q8TD19); conditions: at 0.1 µM;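 further: reported value is the mean percent inhibition of NEK9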
# T4 sequence (whole entry): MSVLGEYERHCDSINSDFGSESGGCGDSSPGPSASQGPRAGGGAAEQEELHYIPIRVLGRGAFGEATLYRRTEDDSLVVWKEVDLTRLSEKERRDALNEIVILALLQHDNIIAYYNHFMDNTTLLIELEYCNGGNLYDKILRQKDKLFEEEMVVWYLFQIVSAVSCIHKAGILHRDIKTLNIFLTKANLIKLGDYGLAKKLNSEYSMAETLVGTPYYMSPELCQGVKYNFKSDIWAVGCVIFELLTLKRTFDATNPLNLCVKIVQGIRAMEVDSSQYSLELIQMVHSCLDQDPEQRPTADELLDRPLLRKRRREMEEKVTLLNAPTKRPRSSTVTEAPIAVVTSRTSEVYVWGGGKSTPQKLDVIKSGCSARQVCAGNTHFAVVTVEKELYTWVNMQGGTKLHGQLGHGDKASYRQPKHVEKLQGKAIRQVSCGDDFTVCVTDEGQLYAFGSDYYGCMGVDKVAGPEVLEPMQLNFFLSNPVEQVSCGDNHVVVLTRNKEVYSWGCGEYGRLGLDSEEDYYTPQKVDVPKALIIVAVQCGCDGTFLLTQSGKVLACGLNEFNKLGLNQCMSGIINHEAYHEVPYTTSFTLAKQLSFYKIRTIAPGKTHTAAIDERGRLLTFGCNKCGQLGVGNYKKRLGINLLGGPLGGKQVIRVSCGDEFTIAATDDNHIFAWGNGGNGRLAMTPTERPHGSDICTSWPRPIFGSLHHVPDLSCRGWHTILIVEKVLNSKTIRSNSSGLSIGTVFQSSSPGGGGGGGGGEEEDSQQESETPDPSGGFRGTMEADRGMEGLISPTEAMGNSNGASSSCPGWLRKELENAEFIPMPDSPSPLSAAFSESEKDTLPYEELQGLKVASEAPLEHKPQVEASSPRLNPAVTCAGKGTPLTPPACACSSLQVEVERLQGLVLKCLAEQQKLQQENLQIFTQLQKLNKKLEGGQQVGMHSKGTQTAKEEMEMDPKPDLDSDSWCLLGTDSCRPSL
structure (smiles),measurement,setting,value
CC1=C(C(=O)Nc2ccc3[nH]ncc3c2)C(c2ccc(F)cc2)NC(=O)N1 (stereo not given),inhibition,[1],4.43%
same,inhibition,[2],2.09%
same,inhibition,[3],4.56%
same,inhibition,[4],3.07%
same,inhibition,[5],2.73%
same,inhibition,[6],0.8%
same,inhibition,[7],0.71%
same,inhibition,[8],3.54%
same,inhibition,[9],2.72%
same,inhibition,[10],2.85%

# Source: ChEMBL document CHEMBL1961873, “Compounds: GSK PKIS; Assays: Nanosyn kinase panel” (2012)
